Measured values taken from PubChem BioAssay (NCATS).
Inconclusive results are not listed. Activity calls are given as the source filed them. Calls come from the whole dose curve; as a rule, active = well fitted inhibition curve with a large enough effect; inconclusive = small, poorly fitted or top-dose-only effect; inactive = flat fitted curve, though single readings scatter.

Columns and labels:
[1] = qHTS profiling for inhibitors of Plasmodium falciparum proliferation (AID 504749);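 note: 0% = DMSO vehicle and full inhibition = artemisinin control; nearly all actives have a fitted effect of over 60% in size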; conditions: P. falciparum in erythrocytes, SYBR Green DNA, 72 h
Procedure, shortened: (§1)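 P. falciparum-infected erythrocytes (0.3% parasitemia, 2.5% hematocrit final) were exposed to compounds for 72 h at 37 C in 5% CO2, then lysed with SYBR Green buffer overnight at room temperature; parasite DNA fluorescence was normalized to artemisinin and DMSO controls.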

[2] = tested on: 3D7; assay: as above; conditions: P. falciparum in erythrocytes, SYBR Green DNA, 72 h; series mostly up to 28.7 µM
Procedure, shortened: as §1

[3] = tested on: 7G8; assay: as above; conditions: P. falciparum in erythrocytes, SYBR Green DNA, 72 h; series mostly up to 28.7 µM
Procedure, shortened: as §1

[4] = tested on: AA1029; assay: as above; conditions: P. falciparum in erythrocytes, SYBR Green DNA, 72 h; series mostly up to 28.7 µM
Procedure, shortened: as §1

[5] = tested on: AS120; assay: as above; conditions: P. falciparum in erythrocytes, SYBR Green DNA, 72 h; series mostly up to 28.7 µM
Procedure, shortened: as §1

[6] = tested on: ATS189; assay: as above; conditions: P. falciparum in erythrocytes, SYBR Green DNA, 72 h; series mostly up to 28.7 µM
Procedure, shortened: as §1

[7] = tested on: ATS95; assay: as above; conditions: P. falciparum in erythrocytes, SYBR Green DNA, 72 h; series mostly up to 28.7 µM
Procedure, shortened: as §1

[8] = tested on: C2A; assay: as above; conditions: P. falciparum in erythrocytes, SYBR Green DNA, 72 h; series mostly up to 28.7 µM
Procedure, shortened: as §1

[9] = tested on: CP185; assay: as above; conditions: P. falciparum in erythrocytes, SYBR Green DNA, 72 h; series mostly up to 28.7 µM
Procedure, shortened: as §1

[10] = tested on: CP191; assay: as above; conditions: P. falciparum in erythrocytes, SYBR Green DNA, 72 h; series mostly up to 28.7 µM
Procedure, shortened: as §1

[11] = tested on: CP192; assay: as above; conditions: P. falciparum in erythrocytes, SYBR Green DNA, 72 h; series mostly up to 28.7 µM
Procedure, shortened: as §1

[12] = tested on: CP194; assay: as above; conditions: P. falciparum in erythrocytes, SYBR Green DNA, 72 h; series mostly up to 28.7 µM
Procedure, shortened: as §1

[13] = tested on: CP201; assay: as above; conditions: P. falciparum in erythrocytes, SYBR Green DNA, 72 h; series mostly up to 28.7 µM
Procedure, shortened: as §1

[14] = tested on: CP203; assay: as above; conditions: P. falciparum in erythrocytes, SYBR Green DNA, 72 h; series mostly up to 28.7 µM
Procedure, shortened: as §1

[15] = tested on: CP211; assay: as above; conditions: P. falciparum in erythrocytes, SYBR Green DNA, 72 h; series mostly up to 28.7 µM
Procedure, shortened: as §1

[16] = tested on: CP215; assay: as above; conditions: P. falciparum in erythrocytes, SYBR Green DNA, 72 h; series mostly up to 28.7 µM
Procedure, shortened: as §1

[17] = tested on: CP217; assay: as above; conditions: P. falciparum in erythrocytes, SYBR Green DNA, 72 h; series mostly up to 28.7 µM
Procedure, shortened: as §1

[18] = tested on: CP237; assay: as above; conditions: P. falciparum in erythrocytes, SYBR Green DNA, 72 h; series mostly up to 28.7 µM
Procedure, shortened: as §1

[19] = tested on: CP238; assay: as above; conditions: P. falciparum in erythrocytes, SYBR Green DNA, 72 h; series mostly up to 28.7 µM
Procedure, shortened: as §1

[20] = tested on: CP247; assay: as above; conditions: P. falciparum in erythrocytes, SYBR Green DNA, 72 h; series mostly up to 28.7 µM
Procedure, shortened: as §1

[21] = at 28.7 µM (top of the series), parasite line A
[22] = at 28.7 µM (top of the series), parasite line B

Cc1cc2nc3c(=O)[nH]c(=O)nc-3n(C[C@H](O)[C@H](O)[C@H](O)COP(=O)(O)OP(=O)(O)OC[C@H]3O[C@@H](n4cnc5c(N)ncnc54)[C@H](O)[C@@H]3O)c2cc1C
inactive: activity, negative = inhibition [1, 21] -1.67% | activity, negative = inhibition [1, 22] 14.9% | Potency [2] | Potency [3] | Potency [4] | Potency [5] | Potency [6] | Potency [7] | Potency [8] | Potency [9] | Potency [10] | Potency [11] | Potency [12] | Potency [13] | Potency [14] | Potency [15] | Potency [16] | Potency [17] | Potency [18] | Potency [19]

CCOC(C)OCC
inactive: activity, negative = inhibition [1, 21] -1.66% | activity, negative = inhibition [1, 22] -9.74% | Potency [2] | Potency [3] | Potency [4] | Potency [5] | Potency [6] | Potency [7] | Potency [8] | Potency [9] | Potency [10] | Potency [11] | Potency [12] | Potency [13] | Potency [14] | Potency [15] | Potency [16] | Potency [17] | Potency [18] | Potency [19] | Potency [20]

CC/C(=C(/CC)c1ccc(OP(=O)(O)O)cc1)c1ccc(OP(=O)(O)O)cc1
inactive: activity, negative = inhibition [1, 21] 13.6% | activity, negative = inhibition [1, 22] -2.71% | Potency [2] | Potency [3] | Potency [4] | Potency [5] | Potency [6] | Potency [7] | Potency [8] | Potency [9] | Potency [10] | Potency [11] | Potency [12] | Potency [13] | Potency [14] | Potency [15] | Potency [16] | Potency [17] | Potency [18] | Potency [19] | Potency [20]

C[Si](C)(C)O[Si](C)(C)C
inactive: activity, negative = inhibition [1, 21] 4.89% | activity, negative = inhibition [1, 22] 10.8% | Potency [2] | Potency [3] | Potency [4] | Potency [5] | Potency [6] | Potency [7] | Potency [8] | Potency [9] | Potency [10] | Potency [11] | Potency [12] | Potency [13] | Potency [14] | Potency [15] | Potency [16] | Potency [17] | Potency [18] | Potency [19] | Potency [20]

O=C(O)[C@H]1CN(C/C=C/P(=O)(O)O)CCN1
inactive: activity, negative = inhibition [1, 21] 5.03% | activity, negative = inhibition [1, 22] 6.62% | Potency [2] | Potency [3] | Potency [4] | Potency [5] | Potency [6] | Potency [7] | Potency [8] | Potency [9] | Potency [10] | Potency [11] | Potency [12] | Potency [13] | Potency [14] | Potency [15] | Potency [16] | Potency [17] | Potency [18] | Potency [19] | Potency [20]

CC1(O)CCC(C(C)(C)O)CC1 (stereo unspecified)
inactive: activity, negative = inhibition [1, 21] -2.29% | activity, negative = inhibition [1, 22] 4.1% | Potency [2] | Potency [3] | Potency [4] | Potency [5] | Potency [6] | Potency [7] | Potency [8] | Potency [9] | Potency [10] | Potency [11] | Potency [12] | Potency [13] | Potency [14] | Potency [15] | Potency [16] | Potency [17] | Potency [18] | Potency [19] | Potency [20]

CC1(C)S[C@@H]2[C@H](NC(=O)C3(N)CCCCC3)C(=O)N2[C@H]1C(=O)O
inactive: activity, negative = inhibition [1, 21] 1.02% | activity, negative = inhibition [1, 22] 10.4% | Potency [2] | Potency [3] | Potency [4] | Potency [5] | Potency [6] | Potency [7] | Potency [8] | Potency [9] | Potency [10] | Potency [11] | Potency [12] | Potency [13] | Potency [14] | Potency [15] | Potency [16] | Potency [17] | Potency [18] | Potency [19] | Potency [20]

CCCCCCCCCCCCCC(=O)OCC(COP(=O)([O-])OCC[N+](C)(C)C)OC(=O)CCCCCCCCCCCCC (stereo unspecified)
inactive: activity, negative = inhibition [1, 21] 4.09% | activity, negative = inhibition [1, 22] -2.15% | Potency [2] | Potency [3] | Potency [4] | Potency [5] | Potency [6] | Potency [7] | Potency [8] | Potency [9] | Potency [10] | Potency [11] | Potency [12] | Potency [13] | Potency [14] | Potency [15] | Potency [16] | Potency [17] | Potency [18] | Potency [19] | Potency [20]

CCCCCCOC(=O)c1cccnc1
inactive: activity, negative = inhibition [1, 21] 6.05% | activity, negative = inhibition [1, 22] -29.8% | Potency [2] | Potency [3] | Potency [4] | Potency [5] | Potency [6] | Potency [7] | Potency [8] | Potency [9] | Potency [10] | Potency [11] | Potency [12] | Potency [13] | Potency [14] | Potency [15] | Potency [16] | Potency [17] | Potency [18] | Potency [19] | Potency [20]

CN1C(=O)OC(C)(C)C1=O
inactive: activity, negative = inhibition ([1]; at 12.8 µM (top of the series), parasite line A) -13.9% | activity, negative = inhibition ([1]; at 12.8 µM (top of the series), parasite line B) 4.58% | Potency [2] | Potency [3] | Potency [4] | Potency [5] | Potency [6] | Potency [7] | Potency [8] | Potency [9] | Potency [10] | Potency [11] | Potency [12] | Potency [13] | Potency [14] | Potency [15] | Potency [16] | Potency [17] | Potency [18] | Potency [19] | Potency [20]

NCC[C@H](O)C(=O)N[C@@H]1C[C@H](N)[C@@H](O[C@H]2O[C@H](CN)CC[C@H]2N)[C@H](O)[C@H]1O[C@H]1O[C@H](CO)[C@@H](O)[C@H](N)[C@H]1O
inactive: activity, negative = inhibition [1, 21] -7.43% | activity, negative = inhibition [1, 22] 9.77% | Potency [2] | Potency [3] | Potency [4] | Potency [5] | Potency [6] | Potency [7] | Potency [8] | Potency [9] | Potency [10] | Potency [11] | Potency [12] | Potency [13] | Potency [14] | Potency [15] | Potency [16] | Potency [17] | Potency [18] | Potency [19] | Potency [20]

COC(=O)C(CN)c1c[nH]c2ccc(OC)cc12 (stereo unspecified)
inactive: activity, negative = inhibition [1, 21] -3.75% | activity, negative = inhibition [1, 22] -2.84% | Potency [2] | Potency [3] | Potency [4] | Potency [5] | Potency [6] | Potency [7] | Potency [8] | Potency [9] | Potency [10] | Potency [11] | Potency [12] | Potency [13] | Potency [14] | Potency [15] | Potency [16] | Potency [17] | Potency [18] | Potency [19] | Potency [20]
